These results are taken from PubChem BioAssay (NCI).

Each structure is given as a SMILES string. The panel holds about 83,000 compounds, 20% with a hit somewhere; the sample as a whole holds those more often.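 96-well plates, one dose, 48 hours. Percent growth reported; active if below 10.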 Values without a mark were called inactive. Activity calls are given as the source filed them.

Among the test systems are T-47D breast; BT-549 breast; MDA-MB-435 melanoma; SW-620 colon; MCF7 breast; HCT-116 colon; HCC-2998 colon; KM12 colon.
Holding throughout (assay): NCI-60 one-dose screen, 48 h (100 = growth as untreated, 0 = no growth, -100 = all killed)
Holding throughout (conditions): 10 µM unless noted

As for `N=c1sc(Cc2cc(Cl)ccc2Cl)cn1CC(=O)c1ccccc1`, the growth is 38.3% in the experiment on T-47D breast; 68.8% with BT-549 breast; -41.5% (active) with MDA-MB-435 melanoma; 21.2% in the experiment on SW-620 colon; 32.3% in the experiment on MCF7 breast; 26.1% in the experiment on HCT-116 colon. The growth was 31.6% in the experiment on HCC-2998 colon and 16.1% in the experiment on KM12 colon.

Consider `CCCn1c(=S)sc2c1nc(C)n1c(Nc3ccccc3)nnc21`, for which the growth is 15.6% in the experiment with T-47D breast; 76.2% in the experiment on BT-549 breast; 63.7% in the experiment with MDA-MB-435 melanoma; 104% in the experiment with SW-620 colon; 77% in the experiment with MCF7 breast; 59.1% in the experiment on HCT-116 colon. Further, the growth with HCC-2998 colon is 78.3%; in the experiment with KM12 colon it was 96.5%.

With `Cc1[nH]c(/C=C/C(=O)c2ccc(C(F)(F)F)c(F)c2)c(C)c1C(=O)NCC(C)C`, the growth in the experiment on T-47D breast was 88.2%; in the experiment on BT-549 breast, 111%; with MDA-MB-435 melanoma it was 103%; with SW-620 colon, 102%; in the experiment on MCF7 breast, 86%; in the experiment with HCT-116 colon, 96.7%. Further, the growth in the experiment on HCC-2998 colon is 98.9%; in the experiment with KM12 colon, 101%.

For `O=C1NC(=C(Cl)Cl)/C(=N/S(=O)(=O)N2CCCCC2)N1`, the growth in the experiment on T-47D breast is 41.6%; in the experiment on BT-549 breast it was 63.6%; in the experiment with MDA-MB-435 melanoma it was 47.6%; with SW-620 colon, -62.3% (active); in the experiment on MCF7 breast, 10.1%; in the experiment on HCT-116 colon, 6.37% (active). Also, the growth is 4.74% (active) with HCC-2998 colon and 5.62% (active) in the experiment on KM12 colon.

Regarding `COc1ccc(-c2cc(-c3ccc(OC)cc3)nc(NCCCNc3ccnc4cc(Cl)ccc34)n2)cc1`, the growth is 89.3% in the experiment on T-47D breast; 81.2% with BT-549 breast; -69.9% (active) in the experiment with MDA-MB-435 melanoma; -39.7% (active) with SW-620 colon; -54.2% (active) in the experiment on MCF7 breast; -84.9% (active) in the experiment on HCT-116 colon. The figures for the growth with HCC-2998 colon and in the experiment on KM12 colon were -56.4% (active) and 44.8%, respectively.

For `CCN(CC)CCOc1nc2c3ccc(Cl)cc3nn2c2ccccc12`, the growth with T-47D breast was 53.4%; in the experiment on BT-549 breast it was 70.3%; with MDA-MB-435 melanoma it was 36.3%; in the experiment with SW-620 colon, 19.7%; in the experiment on MCF7 breast, 2.07% (active); with HCT-116 colon, 5.87% (active). Also, the growth was 15.4% in the experiment on HCC-2998 colon and 43.1% in the experiment with KM12 colon.

Turning to `C=C(c1ccc(C(=O)O)cn1)c1cc2c(cc1C)C(C)(C)CCC2(C)C`, the growth with T-47D breast was 81.5%; in the experiment on BT-549 breast, 86.4%; in the experiment on MDA-MB-435 melanoma, 92.6%; in the experiment with SW-620 colon, 117%; with MCF7 breast, 65.6%; in the experiment with HCT-116 colon, 82.3%. Moreover, the figures for the growth in the experiment with HCC-2998 colon and with KM12 colon were 126% and 86.1%, respectively.

Regarding `O=C(N/N=C/c1ccc(O)cc1O)c1ccc(Nc2ccnc(C(F)(F)F)c2)cc1`, the growth was 4.87% (active) in the experiment on T-47D breast; 41.5% with BT-549 breast; 44.7% in the experiment on MDA-MB-435 melanoma; 49.3% in the experiment on SW-620 colon; 25.5% in the experiment with MCF7 breast; 27.5% in the experiment on HCT-116 colon. Also, the growth in the experiment on HCC-2998 colon is 64.7%; with KM12 colon, 57.2%.

With `COc1cc2c(c(OC)c1OC)C(=O)N[C@@H]1[C@@H](O)[C@@H](O)[C@H](O)C[C@@H]21`, the growth in the experiment with T-47D breast is 100%; in the experiment on BT-549 breast, 110%; with MDA-MB-435 melanoma it was 110%; in the experiment with SW-620 colon, 109%; in the experiment on MCF7 breast, 96.1%; in the experiment on HCT-116 colon it was 98.9%. Besides, the growth was 101% in the experiment with HCC-2998 colon and 108% in the experiment with KM12 colon.

For `N#Cc1c(N2CCOCC2)nc(=S)[nH]c1-c1ccccc1`, the growth was 37.3% with T-47D breast; 57.7% in the experiment on BT-549 breast; 82.2% with MDA-MB-435 melanoma; 82.1% in the experiment with SW-620 colon; 56.6% in the experiment on MCF7 breast; 86.6% with HCT-116 colon. Moreover, the growth with HCC-2998 colon is 79.1%; with KM12 colon it was 77.6%.

`COc1ccc(Nc2ncc(C(N)=O)c(NCCCNC(=O)C3CCC3)n2)cc1`: the growth in the experiment on T-47D breast was 102%; with BT-549 breast it was 24.5%; with MDA-MB-435 melanoma it was 84%; in the experiment with SW-620 colon, 50.9%; with MCF7 breast it was 64%; with HCT-116 colon, 54%. The growth in the experiment on HCC-2998 colon is 98.5%; in the experiment with KM12 colon, 29.3%.

`O=C(O)C1CN(c2cccc(Cl)c2)N(c2cccc(Cl)c2)C1=O` (configuration not stated): the growth with T-47D breast is 88.9%; in the experiment on BT-549 breast it was 101%; in the experiment with MDA-MB-435 melanoma, 94.2%; in the experiment with SW-620 colon, 97.8%; with MCF7 breast, 91.8%; in the experiment on HCT-116 colon, 97.4%. For the same compound, the growth in the experiment with HCC-2998 colon was 103%; in the experiment with KM12 colon it was 81.3%.

With `O=C1NC(=O)c2c1c1c3ccccc3[nH]c1c1oc3cc(Br)ccc3c21`, the growth in the experiment with T-47D breast is 28.1%; in the experiment on BT-549 breast, 81.3%; in the experiment on MDA-MB-435 melanoma, 76.6%; in the experiment on SW-620 colon it was 51.5%; with MCF7 breast it was 36.2%; with HCT-116 colon it was 65.1%. Further, the results for the growth in the experiment on HCC-2998 colon and in the experiment with KM12 colon were 99.7% and 64.4%, respectively.

On to `C/C(=C(\c1ccc(OCCN2CCCCCC2)cc1)c1ccc(OC(=O)Cc2ccccc2)cc1)c1ccc(Cl)cc1`, for which the growth in the experiment on T-47D breast was 10%; with BT-549 breast it was 67.5%; in the experiment on MDA-MB-435 melanoma, 41.6%; in the experiment on SW-620 colon it was -34.7% (active); with MCF7 breast, 3.78% (active); in the experiment with HCT-116 colon, 4.58% (active). Further, the growth in the experiment with HCC-2998 colon was 13.6%; in the experiment with KM12 colon, 22.1%.
